# Results reported in PubChem BioAssay (NCI).
# This is part of a sample that, as a whole, favours compounds with a hit. Of some 83,000 tested, about 20% had one in any assay.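 Compound tested at a single concentration for 48 hours in 96-well plates; a percent growth value below 10 was scored as active.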 Unmarked numbers belong to inactive results. The source made the active and inactive calls.
# Columns and labels:
# Experiment in all cases: NCI-60 one-dose screen, 48 h (100 = growth as untreated, 0 = no growth, -100 = all killed)
# Conditions in all cases: 10 µM
# NCI-H23 lung = tested on: NCI-H23 lung
# NCI-H226 lung = tested on: NCI-H226 lung
# NCI-H322M lung = tested on: NCI-H322M lung
# HOP-62 NSCLC = tested on: HOP-62 NSCLC
# NCI-H460 lung = tested on: NCI-H460 lung
# NCI-H522 lung = tested on: NCI-H522 lung
# A549/ATCC NSCLC = tested on: A549/ATCC NSCLC
# 786-0 renal = tested on: 786-0 renal
# COLO 205 colon = tested on: COLO 205 colon
# DU-145 prostate = tested on: DU-145 prostate
# K-562 leukemia = tested on: K-562 leukemia
# MALME-3M melanoma = tested on: MALME-3M melanoma
# MDA-MB-231 breast = tested on: MDA-MB-231 breast
# RXF 393 renal = tested on: RXF 393 renal
# SF-268 CNS = tested on: SF-268 CNS
# SF-295 CNS = tested on: SF-295 CNS
# SF-539 CNS = tested on: SF-539 CNS
# M14 melanoma = tested on: M14 melanoma
# HCT-15 colon = tested on: HCT-15 colon
# UACC-257 melanoma = tested on: UACC-257 melanoma
SMILES,growth (NCI-H23 lung),growth (NCI-H226 lung),growth (NCI-H322M lung),growth (HOP-62 NSCLC),growth (NCI-H460 lung),growth (NCI-H522 lung),growth (A549/ATCC NSCLC),growth (786-0 renal),growth (COLO 205 colon),growth (DU-145 prostate),growth (K-562 leukemia),growth (MALME-3M melanoma),growth (MDA-MB-231 breast),growth (RXF 393 renal),growth (SF-268 CNS),growth (SF-295 CNS),growth (SF-539 CNS),growth (M14 melanoma),growth (HCT-15 colon),growth (UACC-257 melanoma)
Cc1cc(Cl)nc(N(CCCNc2ccnc3cc(Cl)ccc23)Cc2cccs2)n1,-12.9% (active),41.1%,29.7%,23.1%,7.09% (active),-0.273% (active),18.1%,17.4%,-73.3% (active),30.7%,-11.7% (active),-30% (active),17.2%,0.398% (active),38.6%,13.1%,3.33% (active),-7.28% (active),8.59% (active),
CSc1nn(-c2ccccc2)c2ncnc(Oc3ccccc3)c12,101%,90.6%,88.6%,96.7%,103%,72.6%,87.3%,92.9%,118%,101%,96.5%,104%,98.3%,83.6%,92.5%,101%,98%,102%,93.2%,107%
COc1cc2cc3c(nc2cc1OC)CCN3Cc1ccc(NC(=O)Nc2ccc(F)cc2F)cc1,71.5%,79.4%,84.8%,105%,97.6%,63%,69.4%,70.4%,90.9%,91.2%,61.5%,93.2%,89%,88.6%,94.9%,76.9%,97.8%,81.8%,78.8%,77.3%
NC(=O)c1ccc(-c2cccc3c(=O)nc(N4CCOCC4)oc23)cc1,92.4%,82.6%,93%,95.1%,105%,89.5%,100%,100%,104%,103%,110%,85.4%,91.9%,104%,93.8%,93.9%,102%,97.8%,102%,104%
COc1ccc(OC)c(NC(=O)c2sc3nc4c(cc3c2N)C(=O)CCC4)c1,78.5%,88.6%,75.9%,94%,37.4%,60.6%,39%,95.4%,34.1%,113%,61.7%,86.4%,86.9%,85.4%,110%,80.9%,97.3%,93.9%,80.6%,93.5%
Cc1cc(Nc2ccc(Cl)cc2)nc(NCCCNc2ccnc3cc(Cl)ccc23)n1,51.2%,102%,-0.971% (active),-22.6% (active),-44.9% (active),-78.8% (active),-55.2% (active),-98.7% (active),-91.1% (active),1.28% (active),-53.8% (active),-82.2% (active),-88.2% (active),-91.9% (active),-66.5% (active),-68.2% (active),-100% (active),-87.5% (active),-54.3% (active),
Cc1cc(N(CCCNc2ccnc3cc(Cl)ccc23)Cc2cccs2)nc(Cl)n1,25.3%,52.5%,72.9%,41.1%,35.3%,35.6%,51.9%,48.2%,-37.9% (active),50.2%,0.837% (active),37.9%,46.6%,46.2%,61.9%,36%,56.3%,22.9%,24.3%,
CC(=O)O[C@]1(C)CC[C@H]2[C@H](CNCCc3ccc(Cl)cc3)C(=O)O[C@@H]2C2=C(C)C(=O)C[C@H]21,102%,94.9%,91.9%,94%,106%,-33.4% (active),85.6%,96.6%,97%,89.4%,79.4%,84.2%,90.5%,115%,91%,105%,106%,88.4%,88.4%,76.4%
CN1CC[C@@H](c2c(O)cc(O)c3c(=O)cc(-c4ccccc4Cl)oc23)[C@@H](O)C1,-13.3% (active),11.8%,4.68% (active),12.1%,5.19% (active),-42.6% (active),14.2%,13%,-51% (active),1.56% (active),-23.8% (active),-68.9% (active),13.4%,12.4%,9.12% (active),7.54% (active),-31.3% (active),-58.9% (active),-26.7% (active),15.5%
CC(C)=CCc1cc(O)cc2c1OC(C=C(C)C)C1=C2C(=O)C2=C(C1=O)S(=O)(=O)CCN2 (stereo unspecified),28.6%,59.8%,5.2% (active),35%,31.4%,7.19% (active),70.1%,80%,43.4%,56.4%,5.77% (active),-64.7% (active),17.5%,73.3%,2.3% (active),85.5%,-19.2% (active),27.6%,58%,
COc1cc(Nc2ccnc(NCCCNc3ccnc4cc(Cl)ccc34)n2)cc(OC)c1,55.8%,87.6%,15.2%,27.4%,-4.19% (active),-44.8% (active),11.9%,-90.9% (active),-92.2% (active),34.3%,-51.1% (active),-87.7% (active),-54.6% (active),-83.3% (active),-19.9% (active),-75.9% (active),-98.5% (active),-85.6% (active),,
COc1ccc(Nc2cc(C)nc(NCCCNc3ccnc4cc(Cl)ccc34)n2)cc1,63.2%,110%,-3.79% (active),18.7%,-4.78% (active),-74% (active),-44.7% (active),-97.7% (active),-96.3% (active),28%,-42.2% (active),-86.2% (active),-67.7% (active),-90.4% (active),-54.5% (active),-78.8% (active),-100% (active),-81.1% (active),-55.8% (active),
Cc1ccc(C(=O)Nc2cccc(F)c2)cc1NC(=O)C1(c2ncnc3[nH]ccc23)CC1,68.2%,67.4%,116%,67.4%,96.2%,61%,82.4%,110%,59.1%,106%,6.39% (active),35%,54.8%,91.5%,95.2%,89.3%,73%,60%,88.8%,
NC(=O)CC1(c2ccccc2)CCCCC1,103%,110%,90.9%,102%,104%,96%,116%,97.1%,103%,107%,92.3%,93.8%,105%,114%,98.5%,103%,104%,96%,101%,
COc1cc2nc(Nc3cccc(C(=O)O)c3)nc(N)c2cc1OC,128%,91.4%,126%,-37.3% (active),108%,87.4%,104%,-9.99% (active),111%,102%,108%,111%,86.8%,106%,95.3%,96.4%,97%,-45.1% (active),102%,97.5%
Cn1c([N+](=O)[O-])cnc1/C=C1\Oc2ccccc2C1=O,-18% (active),-7.33% (active),18.6%,-10.3% (active),-39.5% (active),-48.5% (active),-31.4% (active),-10.9% (active),-64.6% (active),-8.91% (active),3.53% (active),-71.1% (active),-31.7% (active),-68.9% (active),-49% (active),-1.94% (active),-43.4% (active),-43.3% (active),6.69% (active),-57% (active)
